Laboratory results published in PubChem BioAssay (NCI).
About 83,000 compounds went through this panel and 20% of them were active in at least one assay; those are over-represented in the sample as a whole.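 The endpoint reported here, percent growth, reads 100 for growth as untreated, 0 for no net growth and -100 for all cells dead.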 Calls of active or inactive are those of the source. The calls were made as follows: active = growth percent below 10; inactive = the rest.

Assays:
Test in all cases: NCI-60 one-dose screen, 48 h (100 = growth as untreated, 0 = no growth, -100 = all killed)
NCI-H23 lung = details: 10 µM unless noted
NCI-H226 lung = details: 10 µM unless noted
NCI-H322M lung = details: 10 µM unless noted
HOP-62 NSCLC = details: 10 µM unless noted
NCI-H460 lung = details: 10 µM unless noted
786-0 renal = details: 10 µM unless noted
MDA-MB-231 breast = details: 10 µM unless noted
SF-268 CNS = details: 10 µM unless noted
SF-539 CNS = details: 10 µM unless noted
HCT-15 colon = details: 10 µM
U251 CNS = details: 10 µM unless noted
PC-3 prostate = details: 10 µM unless noted
SK-MEL-28 melanoma = details: 10 µM unless noted
SN12C renal = details: 10 µM unless noted
HS 578T breast = details: 10 µM unless noted
NCI/ADR-RES ovarian = details: 10 µM unless noted
SW-620 colon = details: 10 µM unless noted
MCF7 breast = details: 10 µM unless noted
HCT-116 colon = details: 10 µM unless noted
KM12 colon = details: 10 µM unless noted

Measured: growth

O=S(=O)(Cl)c1ccccc1 (tested in a mixture with another compound)
inactive: NCI-H23 lung 106% | NCI-H226 lung 97.3% | NCI-H322M lung 102% | HOP-62 NSCLC 92.9% | NCI-H460 lung 103% | 786-0 renal 102% | MDA-MB-231 breast 117% | SF-268 CNS 104% | SF-539 CNS 102% | HCT-15 colon 101% | U251 CNS 93.7% | PC-3 prostate 103% | SK-MEL-28 melanoma 103% | SN12C renal 102% | HS 578T breast 102% | NCI/ADR-RES ovarian 110% | SW-620 colon 96.9% | MCF7 breast 93.1% | HCT-116 colon 99.4% | KM12 colon 108%

CCC(CO)NC1CCCCC1 (centres undefined)
inactive: NCI-H23 lung 87.5% | NCI-H226 lung 114% | NCI-H322M lung 97.2% | HOP-62 NSCLC 88.7% | NCI-H460 lung 100% | 786-0 renal 76% | MDA-MB-231 breast 58% | SF-268 CNS 86.9% | SF-539 CNS 17.7% | HCT-15 colon 76.4% | U251 CNS 55.1% | PC-3 prostate 92.2% | SK-MEL-28 melanoma 102% | SN12C renal 75.8% | HS 578T breast 91.2% | NCI/ADR-RES ovarian 80.9% | SW-620 colon 34.6% | MCF7 breast 63.4% | HCT-116 colon 26.8% | KM12 colon 54.6%

CN1CC2CCC(C1)C2=O
inactive: NCI-H23 lung 106% | NCI-H226 lung 103% | NCI-H322M lung 88.4% | HOP-62 NSCLC 84.4% | NCI-H460 lung 104% | 786-0 renal 97.1% | MDA-MB-231 breast 124% | SF-268 CNS 106% | SF-539 CNS 105% | HCT-15 colon 106% | U251 CNS 101% | PC-3 prostate 92.9% | SK-MEL-28 melanoma 113% | SN12C renal 99.8% | HS 578T breast 108% | NCI/ADR-RES ovarian 106% | SW-620 colon 104% | MCF7 breast 102% | HCT-116 colon 95.4% | KM12 colon 115%

CC1COC(=O)C1 (centres undefined)
inactive: NCI-H23 lung 104% | NCI-H226 lung 96.7% | NCI-H322M lung 100% | HOP-62 NSCLC 99.6% | NCI-H460 lung 102% | 786-0 renal 95.1% | MDA-MB-231 breast 120% | SF-268 CNS 109% | SF-539 CNS 96.4% | HCT-15 colon 105% | U251 CNS 102% | PC-3 prostate 102% | SK-MEL-28 melanoma 103% | SN12C renal 98.4% | HS 578T breast 99.2% | NCI/ADR-RES ovarian 106% | SW-620 colon 97.8% | MCF7 breast 93.8% | HCT-116 colon 102% | KM12 colon 99.8%

[N-]=[N+]=NC(C(=O)O)c1ccccc1 (centres undefined)
inactive: NCI-H23 lung 99.2% | NCI-H226 lung 125% | NCI-H322M lung 101% | HOP-62 NSCLC 101% | NCI-H460 lung 115% | 786-0 renal 103% | MDA-MB-231 breast 110% | SF-268 CNS 118% | SF-539 CNS 93.9% | HCT-15 colon 101% | U251 CNS 104% | PC-3 prostate 112% | SK-MEL-28 melanoma 105% | SN12C renal 119% | HS 578T breast 113% | NCI/ADR-RES ovarian 107% | SW-620 colon 107% | MCF7 breast 88.2% | HCT-116 colon 101% | KM12 colon 111%

[Br][Pb]([c]1ccccc1)([c]1ccccc1)[c]1ccccc1
active: NCI-H23 lung -88.8% | NCI-H226 lung -44.6% | NCI-H322M lung -100% | HOP-62 NSCLC -97.7% | NCI-H460 lung -100% | 786-0 renal -96.3% | MDA-MB-231 breast -92.2% | SF-268 CNS -95.1% | SF-539 CNS -90.6% | HCT-15 colon -77.8% | U251 CNS -100% | PC-3 prostate -80.6% | SK-MEL-28 melanoma -100% | SN12C renal -83.7% | HS 578T breast -35.6% | NCI/ADR-RES ovarian -71.6% | SW-620 colon -95.3% | MCF7 breast -69.9% | HCT-116 colon -100% | KM12 colon -99.4%

CCOc1cc(C=C(C#N)C#N)cc(Br)c1O
inactive: NCI-H23 lung 99% | NCI-H226 lung 106% | NCI-H322M lung 98.1% | HOP-62 NSCLC 111% | NCI-H460 lung 102% | MDA-MB-231 breast 109% | SF-268 CNS 95.6% | SF-539 CNS 99.5% | HCT-15 colon 102% | U251 CNS 96.5% | PC-3 prostate 98.4% | SK-MEL-28 melanoma 109% | SN12C renal 106% | HS 578T breast 107% | NCI/ADR-RES ovarian 104% | SW-620 colon 106% | MCF7 breast 96% | HCT-116 colon 99.2% | KM12 colon 103%

CCCCn1cc(C(=O)/C(C#N)=C/c2cc3ccccc3nc2Cl)c2cc(OC)ccc21
inactive: NCI-H23 lung 92.8% | NCI-H226 lung 84.3% | NCI-H322M lung 98% | HOP-62 NSCLC 86.1% | NCI-H460 lung 101% | 786-0 renal 97% | MDA-MB-231 breast 87.8% | SF-268 CNS 83.1% | SF-539 CNS 89% | HCT-15 colon 94.3% | U251 CNS 83.2% | PC-3 prostate 87.7% | SK-MEL-28 melanoma 107% | SN12C renal 79.2% | HS 578T breast 88.6% | NCI/ADR-RES ovarian 91.7% | SW-620 colon 44.7% | MCF7 breast 72% | HCT-116 colon 23.6% | KM12 colon 94.5%
